SMN2 splice enh: qHTS Assay for Enhancers of SMN2 Splice Variant Expression; HEK293 SMN2-luciferase splicing reporter, luminescence, 30-36 h; Potency, µM (doses to about 46.1 µM), for the others: at the top dose activity change, positive = activation, usual class: activators; 2.8% of 210,000 active; AID 1458, 2008; further: % of control where 0% means no effect; nearly all actives have a fitted effect of over 55% in size
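HEK293 cells carry an SMN2 […]–luciferase reporter in which exon 7 inclusion puts luciferase in frame. Cells were plated 10-12 h before compound addition, then incubated 30-36 h at 37C. ONE-Glo luminescence was read; sodium butyrate at 4.5 mM final served as control.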
ELG1 DNA repair: qHTS screen for small molecules that inhibit ELG1-dependent DNA repair in human embryonic kidney (HEK293T) cells expressing luciferase-tagged ELG1; Potency, µM (series often up to 46.1 µM), inactives show top-dose activity change, negative = inhibition, hits mostly inhibitors; HEK293T ELG1-luciferase reporter, luminescence, 16 h; DNA damage induced by 5-fluorouridine; 2.3% of 330,000 active; further: on the % scale 0 is the no-effect control and ±100 the full control effect; nearly all actives have a fitted effect of over 55% in size
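In this reporter screen, reduction of luminescence relative to DMSO vehicle indicated activity. Compounds and 5-fluorouridine were added together to 2,000 cells per well, incubated for 16 hr at 37 °C, then developed with ONE-Glo.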
Rab9 prom act: qHTS Assay for Rab9 Promoter Activators | Huh7 Rab9 promoter-luciferase reporter, luminescence, 24 h | Potency, µM (series often up to 9.22 µM), inactives show top-dose activation, negative = inhibition, most hits filed as activators | 2.8% of 320,000 active; further: % of control where 0% means no effect; nearly all actives have a fitted effect of over 60% in size
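Huh7 reporter line, Rab9 promoter upstream of luciferase. Compound exposure 24 h at 37 °C in reduced-serum medium with 10% FBS. Read-out: luminescence.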
FLuc modulator: qHTS profiling assay for firefly luciferase inhibitor/activator using purifed enzyme and Km concentrations of substrates (counterscreen for miR-21 project); Luciferin 4-monooxygenase (Photinus pyralis), P08659; purified FLuc, Km substrates, luminescence inhibition; Potency, µM (top dose mostly 57.5 µM), for the others: at the highest dose activity change, negative = inhibition, hits mostly inhibitors; 6.9% of 360,000 active;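 further: plate controls were vehicle for no effect and reference inhibitor for full effect; nearly all actives have a fitted effect of over 55% in size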
Target sequence (P08659 whole entry, looked up): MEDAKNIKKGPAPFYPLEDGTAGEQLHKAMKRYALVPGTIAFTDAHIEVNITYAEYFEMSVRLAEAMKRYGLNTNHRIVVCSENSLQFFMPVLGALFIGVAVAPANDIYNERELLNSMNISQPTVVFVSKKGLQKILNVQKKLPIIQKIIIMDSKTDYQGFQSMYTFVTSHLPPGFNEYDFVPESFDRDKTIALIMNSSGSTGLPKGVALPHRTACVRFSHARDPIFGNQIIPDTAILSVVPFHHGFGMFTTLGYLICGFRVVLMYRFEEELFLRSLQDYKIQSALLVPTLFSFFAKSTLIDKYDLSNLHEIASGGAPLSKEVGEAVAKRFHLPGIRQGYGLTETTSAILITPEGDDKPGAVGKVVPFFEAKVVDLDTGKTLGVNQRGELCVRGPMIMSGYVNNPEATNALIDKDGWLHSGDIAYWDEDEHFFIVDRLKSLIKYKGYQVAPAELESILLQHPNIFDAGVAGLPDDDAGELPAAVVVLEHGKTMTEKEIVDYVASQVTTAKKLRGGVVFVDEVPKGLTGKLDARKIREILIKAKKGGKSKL
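Purified P. pyralis luciferase (10nM final) with 10uM D-luciferin and 10uM ATP (Km levels) in 50mM Tris acetate pH 7.5, 10mM Mg acetate, 0.01% Tween-20, 0.05% BSA; qHTS 6-point titration, ~60 µM downward; luminescence read.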
ELG1 genotox: qHTS screen for small molecules that induce genotoxicity in human embryonic kidney (HEK293T) cells expressing luciferase-tagged ELG1; HEK293T ELG1-luciferase reporter, luminescence, 16 h; Potency, µM (series often up to 46 µM), for the others: at the top dose activity change, positive = activation, hits mostly activators; 1.3% of 330,000 active; further: % of control where 0% means no effect; nearly all actives have a fitted effect of over 60% in size
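Genotoxicity was scored as increased ELG1-luciferase reporter signal, measured by ONE-Glo luminescence (30 min, room temperature). Compound or vehicle exposure of the HEK293T reporter cells lasted 16 hr at 37°C.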
NPC1 prom act: qHTS Assay for NPC1 Promoter Activators. Huh7 NPC1 promoter luciferase reporter, 24 h. Potency, µM (highest dose often 9.22 µM), for inactives: at the highest dose activation, most hits filed as activators. 2.4% of 320,000 active; further: % of control where 0% means no effect; nearly all actives have a fitted effect of over 60% in size
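Huh7 reporter cells (NPC1 promoter driving luciferase) are dosed with compound for 24 h at 37 °C, 5% CO2; luciferase detection reagent is then added and luminescence measured after 10 min at ambient temperature.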
* = called active by the depositor; ? = inconclusive; nt = not tested or not shown; [ ] = dose if it differs, or a comment. Most compounds without a hit are left out; they make up all but 9.2% or so of the library. The call rests on the fitted dose curve; in most records, active means well fitted curve in the direction sought with a large enough effect; inconclusive means small, poorly fitted or top-dose-only effect, or another doubt; inactive means no such curve, though single readings can be large; an effect the other way counts as inactive or inconclusive. Potency means the concentration at half of the fitted maximal effect.

SMILES	SMN2 splice enh	ELG1 DNA repair	Rab9 prom act	FLuc modulator	ELG1 genotox	NPC1 prom act
CC1(C)CC(=O)C2=C(C1)NC1=C(C(=O)c3ccccc31)C2c1ccccc1 (stereo unspecified)	-2.9%[1.84 µM]	25.9µM*	1.1%	-15.9%	-7.4%	-3.4%
NC(=O)COc1ccc(NC(=O)OCc2ccccc2)cc1	20.8%	?	16.7%	12µM*	?	19.8%
CCOc1cc(/C=C2/SC(=S)NC2=O)ccc1OC(=O)c1ccco1	-4.3%	?	13.3%	23.9µM*	0.1%	3.5%
COc1cc(/C=N/NC(=O)CSc2cc(C)c(Br)cc2C)ccc1O	-2.8%	16.4µM*	-2.4%	-9.9%	-12.5%	1.8%
O=C(/C=C/c1ccc(F)cc1)Nc1nc2ccccc2[nH]1	11.2µM*	?	0.631µM*	?	?	1.26µM*
CCCCC(=O)N1CCN(c2nc3ccc(F)cc3s2)CC1	nt	?	0.501µM*	6.01µM*	-5.3%	0.562µM*
Cc1cccc(N2C(=O)CN(Cc3ccccc3)C2=S)c1	nt	0.4%	0.9%	-2.7%	-3.5%	0.3%
O=C(Nc1cccc([N+](=O)[O-])c1)C1C2CCCCC21 (stereo unspecified)	nt	15.9%	14.7%	-8.8%	0.1%	2.0%
COCCCn1c(SCc2cccc(Cl)c2)nc2c(sc3ccccc32)c1=O	nt	nt	nt	-6.4%	nt	nt
Cc1ccc(S(=O)(=O)c2cnc(SCC(=O)Nc3ccc4c(c3)OCCO4)[nH]c2=O)cc1	-3.4%	nt	nt	10.7µM*	nt	nt
CCOc1ccc(NC(=O)CC2C(=O)N(c3ccccc3)C(=O)N2CCc2sccc2C)cc1 (stereo unspecified)	?	nt	nt	-4.8%	nt	nt
O=C(CSc1ncn[nH]1)c1ccc2c(c1)OCO2	-4.2%	?	0.1%	?	?	5.3%
Cc1cc(C)cc(N2C(=O)N(Cc3cccc(F)c3)c3ccccc3S2(=O)=O)c1	nt	nt	nt	-2.2%	nt	nt
COc1ccc(-c2cn3cccc(C)c3n2)cc1Br	11.2µM*	?	2.82µM*	2.39µM*	?	3.55µM*
COc1cc(NC(=S)N2CCN(C(c3ccccc3)c3ccccc3)CC2)cc(OC)c1	12.6µM*	-3.5%	-13.6%	-2.0%	-18.6%	2.1%
Cc1c(C(=O)OC(C)C)sc(N)c1C(=O)OC(C)C	23.9%	?	26.7%	21.3µM*	11.3%	19.8%
COC(=O)C1=C(C)NC(=O)/C1=C\c1cc(C)n(-c2ccccc2C)c1C	-50.0%	20.6µM*	-0.3%	16.9µM*	8.4%	2.7%
COC(=O)Cc1c(C)c2ccc(OC(=O)c3ccccc3)cc2oc1=O	15.3%	14.9%	-0.1%	15.1µM*	0.2%	-3.0%
CCOc1cccc(/C=N/N2C(C)CCCC2C)c1O (stereo unspecified)	nt	21.8%	3.6%	16.9µM*	6.5%	-0.6%
CN1CCSc2ccc(C(=O)NCc3ccccc3F)cc21	nt	0.0%	?	?	-2.2%	29.2%
O=C(CSc1nnc(Cc2ccccc2)o1)c1ccccc1	5.2%	?	5.4%	?	?	13.3%
O=C(NC1=NCCS1)Nc1ccccc1	10µM*	?	1.41µM*	9.53µM*	?	1.41µM*
COC(=O)c1ccc(NC(=O)CCN2CCCCC2)cc1	-10.4%	-11.7%	0.8%	10.0%	-6.2%	-0.6%
CC(C)N(C)C(=O)C(=O)c1cccn1-c1cccc(Cl)c1C#N	-9.7%	9.0%	1.1%	0.3%	0.4%	-5.5%
Nc1cc(N)nc(SCC(=O)N2CCc3ccccc32)n1	?	?	?	?	13.1%	?
SMILES	SMN2 splice enh	ELG1 DNA repair	Rab9 prom act	FLuc modulator	ELG1 genotox	NPC1 prom act
C/C(=N\NC(=O)c1ccc2c(c1)OCO2)c1ccc(C(=O)O)s1	nt	?	1.0%	?	2.4%	-0.4%
CCCCNC(=S)N1CCN(C(c2ccccc2)c2ccccc2)CC1	-27.1%	20.6µM*	3.0%	-1.3%	-5.9%	-5.0%
COc1ccc(S(=O)(=O)c2c(SC)nn(CC(=O)Nc3ccc(C)c(Cl)c3)c2N)cc1	nt	nt	nt	-1.3%	nt	nt
COc1ccc(/C=N/NC(=O)c2ccc3c(c2)OCCO3)cc1[N+](=O)[O-]	-5.7%	13.0%	-1.3%	1.4%	11.8%	7.9%
COc1ccc(NC(=O)CSc2ccccc2)c(OC)c1	22.4µM*	?	3.98µM*	26.9µM*	15.3%	?
COc1ccc(OCC(O)CN2CCC(CN3C(=O)c4cccc5cccc(c45)C3=O)CC2)cc1 (stereo unspecified)	-6.4%	8.3%	-0.8%	1.5%	-0.5%	1.8%
Cc1nn(-c2ccccc2)c(C)c1/C=N/NC(=O)c1cc(-c2ccc(Cl)s2)[nH]n1	-14.9%	?	-19.1%	10.7µM*	-8.5%	-24.9%
CCC(=O)Nc1ccc(-c2nnc(SCc3ccc(C(=O)Nc4nccs4)cc3)n2CC)cc1	-6.6%	?	nt	10.7µM*	-1.6%	3.0%
Cc1cccc(-n2ncc3c(N4CC(C)CC(C)C4)ncnc32)c1 (stereo unspecified)	?	?	1.58µM*	5.36µM*	2.59µM*	2.24µM*
CSc1ccccc1NC(=O)C1CC(c2c(F)cccc2Cl)=NO1 (stereo unspecified)	nt	?	16.3%	16.9µM*	?	13.6%
Cc1cccc(C)c1NC(=O)C(=O)NCC(c1ccc2c(c1)OCO2)N1CCOCC1 (stereo unspecified)	nt	nt	nt	-2.9%	nt	nt
COc1ccc(C(=O)Nc2ccc3c(c2)nc2n3CCSC2)cc1	10.3%	?	?	7.57µM*	?	2.82µM*
COCC(=O)Nc1ccc(OCc2ccccc2)cc1	12.6µM*	?	?	?	?	?
Cc1ccc2nc(-c3ccccc3)c(-c3ccccc3)nc2c1	nt	-5.1%	1.9%	-11.2%	-7.6%	-2.8%
CCOc1cc2sc(N3CCC(C(=O)Nc4ccc(C)cc4C)CC3)nc2cc1Br	?	nt	nt	15.1µM*	nt	nt
Cc1ccc2cc(NC(=O)c3ccccc3C)ccc2n1	nt	?	3.55µM*	5.36µM*	?	2.82µM*
Cc1c(C(=O)O)cccc1-c1ccc(/C=C2/NC(=O)N(c3ccccc3)C2=O)o1	nt	?	1µM*	9.53µM*	12.8%	?
Cc1ccccc1Nc1nc(N)nc(COC(=O)c2ccccc2)n1	?	?	2.24µM*	15.1µM*	?	?
NC1=NC(=O)/C(=C\c2cccs2)S1	2.7%	26.2%	-6.2%	?	7.8%	0.2%
Cc1ccc(C)c(/C=N/Nc2nc3ccccc3c(=O)n2O)c1	nt	18.9%	2.3%	13.5µM*	3.9%	5.6%
CCOC(=O)C1CCCN(C(=O)/C=C/c2ccc(Cl)cc2)C1 (stereo unspecified)	-5.8%	4.0%	3.2%	-20.0%	-1.2%	0.2%
